{"source": "PubChem BioAssay AID1457", "about": "(National Center for Advancing Translational Sciences (NCATS), 2008)", "note": "Among all 210,000 compounds or so, about 730 (0.35%) were called active. Inconclusive results (about 1%) are left out. The sample holds actives, similar compounds and a random draw of the others, so the mix is not that of the screen. Values without a mark were called inactive. Calls come from the whole dose curve; as a rule, active = well fitted inhibition curve with a large enough effect; inconclusive = small, poorly fitted or top-dose-only effect; inactive = no such curve, though single readings can be large or run the other way. Potency is the fitted concentration of half-maximal effect.", "data": [{"test": "qHTS Assay for Identifying the Cell-Membrane Permeable IMPase Inhibitors: Potentiation with Lithium;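 note: IP1 builds up when IMPase is blocked and the TR-FRET signal falls; nearly all actives have a fitted effect of over 50% in size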;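 for activity, negative = IMPase inhibition: plate controls were basal vehicle for no effect and high inhibitor control for full effect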", "settings": "CHO-M1 cells, IP1 TR-FRET (IP-One), carbachol + lithium; series mostly up to 59.4 µM; activity, negative = IMPase inhibition: at the top concentration", "excerpt": "NIH Chemical Genomics Center [NCGC]\nNIH Molecular Libraries Probe Production centers Network [MLPCN]\nAssay Submitter (PI): Wei Zheng\nLithium has been widely used for the treatment of bipolar disorder. But lithium has a narrow therapeutic index and it can cause side effects such as thirst, weight gain, tremor, polyuria and memory problems. Although the mechanism for lithium action in treatment of bipolar disorder is still not fully understood, inhibition of inositol monophosphatase (IMPase) and the subsequent depletion of the inositol pool in living cells have been implicated as the primary therapeutic benefit of lithium therapy. Therefore, a selective IMPase inhibitor with reduced side effects might be a good drug candidate to replace lithium for the treatment of bipolar disorder. Several IMPase inhibitors have been discovered previously. However, they are not suitable for therapeutic use because of their poor cell membrane penetrability or oral bioavailability; the development of new cell-permeable IMPase inhibitors is needed.\nIMPase catalyzes the hydrolysis of inositol-1-phosphate (IP1) to release free inositol. Binding of an agonist to a Gq coupled GPCR results in the activation of PLC, which hydrolyzes the PIP2 to form inositol-1,4,5-trisphosphate (IP3) and diacyl glycerol (DAG). While DAG activates protein kinase C (PKC), IP3 triggers the elevation of intracellular free Ca2+. The IP3 is very rapidly inactivated by hydrolysis to IP2, IP1 and then inositol by a series of enzymes including IMPase. Free inositols are used for synthesis of PI and thus start another inositol cycle.\nTo identify new cell-permeable IMPase inhibitors, we developed a cell-based IMPase assay in which the cytosolic IP1 is measured by a time-resolved fluorescence resonance energy transfer (TR-FRET) assay. In this assay, an IP1 specific antibody is used to detect the labeled IP1 tracer. When the cell lysate contains the elevated IP1 due to the inhibition of IMPase, the TR-FRET between the labeled antibody and IP1 tracer is disrupted resulting in a reduction in the total signal. Since the TR-FRET is used, this cell-based assay is a homogenous assay without cell wash and medium change that is suitable for assay miniaturization and HTS. In this particular assay, a small amount of lithium is added to potentiate the response of weak activators.\nNCGC Assay Protocol Summary:\nA Chinese hamster ovary (CHO) cell line stably expressing the M1 receptor (CHO-M1) was obtained from ATCC and maintained in F-12 Kaighn's media (Invitrogen, Carlsbad, CA) supplemented with 10 % FBS, 100 units/ml penicillin, 100 ug/ml streptomycin and 250 ug/ml geneticin at 37C, 5% CO2 in a humidified atmosphere. Before the assay, aliquots of cells were frozen and stored at -135C. The assay was performed in 1536-well format. Data are reported for both the ratio of the two emission wavelengths, and also for the component 'donor' channel, Em2=620. […] AC50 values were determined from concentration-response data modeled with the standard Hill equation.\n(1) Frozen CHO-M1 cells were thaw, washed once with fresh media and resuspended in F12K media containing 10% FBS, 100 units/ml penicillin and 100 ug/ml streptomycin. Cells were plated at 4ul/well (2000 cells) in white, tissue culture treated 1536-well plates, and then cultured at 37C, 5 % CO2 for 16 to 30 hours.\n(2) Add 23 nl/well of compound in DMSO solution. The final titration for each compound was between 0.6 nM and 46 uM.\n(4) Incubation at 37C, 5 % CO2 for 30 min.\n(5) Add 1 ul/well of d2-conjugated IP1 (d2-IP1) and 1 ul/well of Eu+ cryptate conjugated anti-IP1 antibody (Eu+-Ab) prepared in the cell lysis buffer, both from the IP-One kit (Cisbio, MA).\n(6) Incubate at room temperature for 10 minutes.\n(7) Detect the assay plate (Ex = 320, Em1 =665 and Em2 620) in a ViewLux plate reader.", "values": [{"smiles": "Cc1cn(C2OC[C@@H](O)[C@@H]2CO)c(=O)[nH]c1=O", "note": "(stereo partly drawn)", "activity, negative = IMPase inhibition": "31%"}, {"smiles": "C=CCOC(=O)NC(c1ccc(F)c(F)c1)C(C(=O)COC)C(=O)OC", "note": "(stereo not drawn)", "Potency": "inactive"}, {"smiles": "COc1ccc(OC)c(-n2c(=S)[nH]c3cc(C(=O)N4CCCCC4)ccc3c2=O)c1", "activity, negative = IMPase inhibition": "9.2%"}, {"smiles": "O=C(Nc1c(-c2ccccc2)nc2c(Br)cc(Br)cn12)c1ccco1", "Potency": "10 µM (active)"}, {"smiles": "CCOC(=O)c1ccc(Nc2cc(C)nc3nc(C)nn23)cc1", "activity, negative = IMPase inhibition": "2.54%"}, {"smiles": "COC(=O)C(C(=O)OC)C1c2ccccc2C=C(C2CC2)N1C(=O)OC", "note": "(stereo not drawn)", "Potency": "inactive"}, {"smiles": "O=C(COC(=O)Cn1cnc2ccccc21)Nc1cccc2c1C(=O)c1ccccc1C2=O", "activity, negative = IMPase inhibition": "16.9%"}, {"smiles": "COC(=O)CCCC1=CC2=CC(=O)C(C)(OC(=O)c3cccs3)C(=O)C2=CN1c1ccc(CO)cc1", "note": "(stereo not drawn)", "activity, negative = IMPase inhibition": "-7.18%"}, {"smiles": "O=C(COC(=O)c1ccccc1)Nc1ccccc1Sc1ccccc1", "activity, negative = IMPase inhibition": "2.86%"}, {"smiles": "Cc1ccccc1NC(=O)c1cnn(-c2ccccc2)c1NC(=O)c1ccco1", "activity, negative = IMPase inhibition": "-10.3% [at 38.3 µM]"}, {"smiles": "CCN1C(=O)N[C@@H](CCc2ccccc2)C(C(=O)OC)=C1C", "activity, negative = IMPase inhibition": "4.15%"}, {"smiles": "Cc1ccc(-c2csc(SCC(=O)Nc3cc(C)on3)n2)cc1", "activity, negative = IMPase inhibition": "7.82%"}, {"smiles": "Cc1nc2cc(NC(=O)CSc3nc4c(C)cccc4cc3C#N)ccc2s1", "Potency": "11.2 µM (active)"}, {"smiles": "COc1ccc(/C(O)=C2/C(=O)C(=O)N(c3nc(C)c(C)s3)C2c2ccco2)cc1", "note": "(stereo not drawn)", "Potency": "12.6 µM (active)"}, {"smiles": "CCCCS(=O)(=O)N1C2=NC(C(=O)OC)=C(C(=O)OC)[C@@H]3N(Cc4ccccc4)c4ccccc4[C@]23C[C@H]1C(=O)OC", "activity, negative = IMPase inhibition": "6.96%"}, {"smiles": "CCCCC/C=C\\C/C=C\\CCCCCCCCCC(=O)NCC(=O)O", "activity, negative = IMPase inhibition": "3.03%"}, {"smiles": "C=CC1(C)CC(=O)C2(O)C(C)(O1)C(OC(C)=O)C(O)C1C(C)(C)CCC(O)C12C", "note": "(stereo not drawn)", "Potency": "inactive"}, {"smiles": "N#Cc1c(-c2ccc(Cl)cc2)c2c([nH]c1=S)CCCC2", "activity, negative = IMPase inhibition": "2.7%"}, {"smiles": "CC[C@@]12C=C(/C=C/c3ccccc3)[C@](CC)(C1)[C@H](c1ccccc1)CC2=O", "activity, negative = IMPase inhibition": "10.1%"}, {"smiles": "CCOC(=O)C1=C(C)c2ccccc2OC1(C)C(=O)OCC", "note": "(stereo not drawn)", "activity, negative = IMPase inhibition": "-2.23%"}, {"smiles": "COC(=O)C1=C(C(=O)OC)[C@@H]2Nc3ccccc3[C@@]23C[C@@H](C(=O)OC)N(S(=O)(=O)c2ccc([N+](=O)[O-])cc2)C3=N1", "activity, negative = IMPase inhibition": "23.4%"}, {"smiles": "CO[C@@]12[C@@H](COC(N)=O)C3=C(C(=O)C(C)=C(N)C3=O)N1C[C@@H]1N[C@@H]12", "activity, negative = IMPase inhibition": "17.2%"}, {"smiles": "Cc1ccc(C(=O)c2c(NC(=O)c3ccncc3)sc3c2CCCC3)cc1", "activity, negative = IMPase inhibition": "42.5% [at 38.3 µM]"}, {"smiles": "COc1ccc(-c2nc3c(c4c2C[C@H](c2ccccc2)OC4)CN(C(=O)c2ccco2)CC3)c(C)c1", "activity, negative = IMPase inhibition": "4.59%"}, {"smiles": "O=C(C1=C(O)C(=O)N(c2ncccn2)C1c1cccs1)c1ccco1", "note": "(stereo not drawn)", "Potency": "11.2 µM (active)"}, {"smiles": "N#C/C(=C(/O)COc1cccc2ccccc12)c1nc2ccccc2[nH]1", "activity, negative = IMPase inhibition": "1.85%"}, {"smiles": "OC[C@H]1O[C@@H](n2cnc3c(NC4CCCC4)ncnc32)[C@H](O)[C@H]1O", "activity, negative = IMPase inhibition": "22.1%"}, {"smiles": "COc1cccc(CC(=O)N2CCc3nc(COc4ccccc4)c4c(c3C2)CO[C@@H](C)C4)c1", "activity, negative = IMPase inhibition": "8.35%"}, {"smiles": "CC1=C(C/C=C(\\C)CCCC(C)CCCC(C)CCCC(C)C)C(=O)c2ccccc2C1=O", "note": "(stereo not drawn)", "activity, negative = IMPase inhibition": "-3.08%"}, {"smiles": "CSc1ccc(C#N)cc1NC(=O)c1cccc(Cl)c1", "activity, negative = IMPase inhibition": "-4.13% [at 38.3 µM]"}, {"smiles": "COc1cccc(C2/C(=C(/O)c3ccncc3)C(=O)C(=O)N2CCCN(C)C)c1", "note": "(stereo not drawn)", "activity, negative = IMPase inhibition": "2.53% [at 38.3 µM]"}, {"smiles": "CCCCCCCC/C=C\\CCCCCCCC(=O)NCC(=O)O", "activity, negative = IMPase inhibition": "-4.73%"}, {"smiles": "Nc1c(C(=O)NCc2ccccc2)sc2nc3c(cc12)C(=O)CCC3", "activity, negative = IMPase inhibition": "-0.997% [at 38.3 µM]"}, {"smiles": "C=C/C1=C/Cc2ccccc2[C@H](C[N+](=O)[O-])C(C(=O)OC)(C(=O)OC)C1", "activity, negative = IMPase inhibition": "17.6%"}, {"smiles": "O=C(c1ccco1)N1CCC2(CC1)CN(c1ncccn1)C2", "activity, negative = IMPase inhibition": "-29.1%"}, {"smiles": "C/C(Nc1ccc2oc(=O)ccc2c1)=C1/C(=O)CC2[C@@H]1C2(C)C", "note": "(stereo partly drawn)", "activity, negative = IMPase inhibition": "19%"}, {"smiles": "CCOC(=O)C1=C(C(=O)OCC)C(C(=O)OCC)N(S(=O)(=O)C(F)(F)F)c2ccccc21", "note": "(stereo not drawn)", "activity, negative = IMPase inhibition": "2.92%"}, {"smiles": "C[C@@]12CCC(=O)C=C1CC[C@H]1C2[C@@H](O)C[C@]2(C)[C@@H]1CC[C@@]2(O)C(=O)COC(=O)C1CCCC1", "note": "(stereo partly drawn)", "activity, negative = IMPase inhibition": "-5%"}, {"smiles": "CCCCC/C=C\\C/C=C\\CCCCCCCCCC(=O)O", "Potency": "inactive"}, {"smiles": "CC(=O)c1sc(NC(=O)c2ccc(C)cc2)nc1C", "Potency": "12.6 µM (active)"}, {"smiles": "Cc1c(Cc2ccccc2)c(=O)oc2cc(OCC(N)=O)ccc12", "activity, negative = IMPase inhibition": "-7.11%"}, {"smiles": "COCCN1C(=O)N[C@@H](CCc2ccccc2)[C@H](C(C)=O)[C@H]1C", "activity, negative = IMPase inhibition": "-3.57%"}, {"smiles": "COc1ccc(/C(O)=C2\\C(=O)C(=O)N(Cc3ccco3)C2c2ccc(OC)cc2OC)cc1", "note": "(stereo not drawn)", "activity, negative = IMPase inhibition": "-20.2% [at 38.3 µM]"}, {"smiles": "CN(C)c1nc(-c2cccnc2)nc(-c2ccc(Cl)cc2)c1C#N", "Potency": "7.94 µM (active)"}, {"smiles": "CCCCCCCC/C=C\\CCCCCCCC(=O)OC[C@H](CO)OC(C)=O", "Potency": "inactive"}, {"smiles": "CC1Cc2cc(/C(O)=C3\\C(=O)C(=O)N(CCN4CCOCC4)C3c3ccccc3F)ccc2O1", "note": "(stereo not drawn)", "Potency": "10 µM (active)"}, {"smiles": "COC(=O)c1ccc(CSc2nc3ccccc3c(=O)n2-c2cccc(OC)c2)o1", "activity, negative = IMPase inhibition": "1.82% [at 38.3 µM]"}, {"smiles": "O=C1C(=O)N(CCN2CCOCC2)C(c2ccccn2)/C1=C(/O)c1ccc(Cl)cc1", "note": "(stereo not drawn)", "activity, negative = IMPase inhibition": "7.49%"}]}]}
